High-throughput results (PubChem BioAssay)
Sfp inh: qHTS Assay for Inhibitors of Bacillus subtilis Sfp phosphopantetheinyl transferase (PPTase); Potency, µM, inactives show largest response in the series, negative = inhibition, hits mostly inhibitors; 3.5% of 310,000 active; 4'-phosphopantetheinyl transferase ffp (Bacillus subtilis), Q9F4F7; Biochemical Sfp PPTase activity, qHTS;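 further: the enzyme is Sfp with the accession as filed and its product quenches rhodamine fluorescence; 0% = enzyme reaction without inhibitor and -100% = no enzyme wells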
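Compounds were incubated with enzyme (final 15 nM) for 15 min at room temperature before substrate addition started the reaction. Fluorescence at 525 nm excitation, 598 nm emission was recorded immediately and after 30 minutes.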
Gal4-VP16 FLuc: VP16 counterscreen qHTS for inhibitors of ROR gamma transcriptional activity | Drosophila S2 Gal4-VP16 UAS-luciferase, luminescence, 20 h | Potency, µM (top dose mostly 53.6 µM), for the others: at the highest dose activity, negative = inhibition, actives largely listed as inhibitors | 3.5% of 310,000 active | AID 2546, 2010;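 further: Gal4-VP16 expression switched on by copper sulfate through the metallothionein promoter; nearly all actives have a fitted effect of over 50% in size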
ALDH1A1 block: qHTS Assay for Inhibitors of Aldehyde Dehydrogenase 1 (ALDH1A1). 7.3% of 220,000 active. Purified ALDH1A1, NADH fluorescence, propionaldehyde substrate. Potency, µM (series often up to 75.3 µM), without a hit: at the top dose activity, negative = inhibition, usual class: inhibitors; active means well fitted inhibition curve with a large enough effect, not every such curve was filed as active; inconclusive means small, poorly fitted or top-dose-only effect, or another doubt; inactive means no such curve, though single readings can be large or run the other way;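 further: plate controls were no enzyme wells and a reference inhibitor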
PLK1 PBD block: qHTS for Inhibitors of PLK1-PDB (polo-like kinase 1 - polo-box domain): Primary Screen; Potency, µM, for the others: max response, negative = inhibition, usual class: inhibitors; 2.8% of 360,000 active; Plk1 PBD binding of FITC phosphopeptide, fluorescence polarization; further: series mostly up to about 57 µM; nearly all actives have a fitted effect of over 65% in size
RORg inh: qHTS for inhibitors of ROR gamma transcriptional activity. Nuclear receptor ROR-gamma (Mus musculus), P51450. Drosophila S2 Gal4-RORgamma UAS-luciferase reporter, 20 h. Potency, µM (doses to about 53.6 µM), for the others: top-dose activity change, negative = inhibition, usual class: inhibitors. 5.4% of 310,000 active. AID 2551, 2010; further: nearly all actives have a fitted effect of over 60% in size
Target sequence (P51450 whole entry, looked up, the tested form may be a part): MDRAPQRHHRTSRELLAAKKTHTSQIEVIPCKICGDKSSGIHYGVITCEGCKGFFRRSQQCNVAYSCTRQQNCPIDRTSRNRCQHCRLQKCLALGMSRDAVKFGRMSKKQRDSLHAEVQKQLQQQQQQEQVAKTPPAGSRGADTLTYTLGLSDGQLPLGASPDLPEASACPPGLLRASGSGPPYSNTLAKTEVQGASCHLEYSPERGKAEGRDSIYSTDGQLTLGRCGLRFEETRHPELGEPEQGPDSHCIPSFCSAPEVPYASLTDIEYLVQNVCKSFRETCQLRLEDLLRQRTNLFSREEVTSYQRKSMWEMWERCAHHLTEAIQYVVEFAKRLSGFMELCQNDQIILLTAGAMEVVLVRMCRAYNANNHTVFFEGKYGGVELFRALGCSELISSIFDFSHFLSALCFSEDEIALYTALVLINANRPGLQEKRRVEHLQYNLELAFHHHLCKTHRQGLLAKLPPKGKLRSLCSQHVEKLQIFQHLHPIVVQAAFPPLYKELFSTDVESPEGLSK
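Using a luciferase readout, inhibitors were identified by reduced reporter activity in Drosophila cells coexpressing a copper-inducible Gal4–ROR gamma fusion and UAS-driven Photinus luciferase, incubated 20 hr after 700 uM copper sulfate.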
* marks the source's active call; other numbers are inactive results; ? = inconclusive; . = not tested or not shown; [ ] = remark or other dose. The list is not random: actives were taken first. Their share in the collection is about 12%. Unless noted, the call rests on the fitted dose curve; in most records, active means well fitted curve in the direction sought with a large enough effect; inconclusive means small, poorly fitted or top-dose-only effect, or another doubt; inactive means no such curve, though single readings can be large; an effect the other way counts as inactive or inconclusive. Unless noted, on the % scale 0 is the no-effect control and ±100 the full control effect; potency means the concentration at half of the fitted maximal effect.

SMILES | Sfp inh | Gal4-VP16 FLuc | ALDH1A1 block | PLK1 PBD block | RORg inh
CCc1ccc(NC(=O)CSc2nc3nc(C)cc(C)n3n2)cc1 | 6.4% | 1.12µM* | . | ? | 36.1%
O=C(NCC1CCCO1)c1c(O)c2ccccc2[nH]c1=O (stereo not drawn) | -2.3% | 2.3% | ? | -8.2% | 13.3%[10 µM]
CC1(C)CC(c2nc(-c3ccc(Br)cc3)cs2)CCS1 (stereo not drawn) | -3.0% | -16.0% | ? | 3.77µM* | 14.6%
O=C(NN=C(c1ccccc1)c1ccccn1)c1ccccc1 | . | . | . | -2.6% | .
Cc1cccc(/C=N/n2c(-c3ccncc3)n[nH]c2=S)c1 | ? | ? | -13.0% | -23.0% | 11.2µM*
COc1ccc2c(c1)O[C@H](c1ccc3c(c1)OCO3)[C@@H](OC(=O)Nc1ccc(C)c(Br)c1)C2=O | -1.6% | -1.2% | -3.5% | . | ?
COCCCNC(=S)N1CCCN(c2nc3cc(C)c(C)cc3cc2C#N)CC1 | 28.2µM* | -20.8% | ? | -4.0% | -27.9%
COc1ccc(-n2c(SCC(=O)N3CCOCC3)nc(O)cc2=O)cc1 | 5.8% | 0.3% | . | -0.5% | 11.2µM*
O=C(NCO)c1cccnc1 | 7.8% | -13.9% | 13.4% | 5.8% | -22.8%
Cc1cccc(N2C(=S)NC3c4cc(Cl)ccc4OC2(C)C3C(=O)N(C)C)c1 (stereo not drawn) | 0.7% | -28.8% | 3.5% | 2.7% | ?
Cc1cccc(N2C(=O)CC(Sc3nnc(C)s3)C2=O)c1 (stereo not drawn) | -10.3% | ? | 2.82µM* | 29.9µM* | ?
CS(=O)(=O)c1ccc(S(=O)(=O)N2CCN(C(=O)C(O)c3ccccc3)CC2)cc1 (stereo not drawn) | . | . | . | -20.3% | .
Clc1cccc(CSc2nnc(-c3cccnc3)n2Cc2ccco2)c1 | 50.1µM* | ? | -3.6% | -10.6% | 15.8µM*
CCN(CC)C(=O)CSc1nc2sc3c(c2c(=O)n1CCCOC)CCC3 | 6.8% | 2.2% | . | 23.8µM* | 29.7%
C/C(=N\NC(=O)c1ccccc1Cl)c1ccccn1 | 10.8% | 2.82µM* | . | -2.2% | 1.26µM*
COC(=O)Nc1ccc(S(=O)(=O)N(CCO)CC(F)(F)C(F)F)cc1 | 16.5% | 3.1% | 13.8% | -12.4% | -0.2%
N#Cc1ccc(CN2CCC3(CC2)CCN(C(=O)c2ccco2)CC3)cc1 | 31.4% | -6.6% | 2.3% | . | -16.9%
CC(=O)Nc1ccc(C(=O)COC(=O)C2CC2C)c(F)c1 (stereo not drawn) | . | . | . | -1.4% | .
CC(NC(=O)CN1CCN(c2ccc(Cl)cc2)CC1)c1ccccc1 (stereo not drawn) | 6.0% | -11.9% | . | -3.3% | 5.2%
O=C(/C=C/c1ccc(O)c(O)c1)c1ccc(S(=O)(=O)N2CCCCCC2)cc1 | -13.3% | ? | ? | -7.7% | 12.6µM*
CNc1nc(C)nc(N/N=C/c2ccccc2)n1 | 4.9% | 24.2% | 12.6µM* | 2.3% | 2.6%
COc1ccc(NS(=O)(=O)c2cc(NC(=O)C(CC(C)C)NC(N)=O)ccc2N2CCOCC2)cc1 (stereo not drawn) | . | . | . | -9.6% | .
Cc1cc(C(=O)N/N=C(\CCC(=O)O)c2cccs2)c2ccccc2n1 | 18.4% | 0.5% | 25.1µM* | -9.1% | -33.2%
COc1ccc(/C=N/Nc2ccccn2)cc1O | 50.1µM* | -1.7% | . | 2.2% | -33.5%
Cc1ccc(S(=O)(=O)N(CCCO)CC(O)CON=C2c3ccccc3-c3ccccc32)cc1 (stereo not drawn) | -0.7% | ? | 8.91µM* | 9.0% | ?
SMILES | Sfp inh | Gal4-VP16 FLuc | ALDH1A1 block | PLK1 PBD block | RORg inh
CN1CCc2c(sc3nc(NN)n(Cc4ccccc4)c(=O)c23)C1 | -17.1% | 2.2% | 31.6µM* | -4.2% | -4.6%
O=C(Nc1ccc([N+](=O)[O-])cc1)Nc1nc(-c2ccc(Cl)s2)cs1 | ? | 0.891µM* | ? | -12.8% | 3.98µM*
CC(=O)Nc1ccccc1C=C1c2ccccc2-c2ccccc21 | . | . | 8.9%[13.5 µM] | . | .
COc1ccc2nc(-n3c(O)c(C4=c5ccccc5=NC4=O)[nH]c3=S)sc2c1 | 50.1µM* | ? | -11.6% | ? | 12.6µM*
CC(=O)c1ccc(NC(=S)Nc2cccc3cnccc23)cc1 | 2.51µM* | -5.8% | . | 29.9µM* | -3.6%
CCCCCCCCCCCCCC(=O)OC(C)C | 0.4% | -9.3% | . | . | -2.6%[10 µM]
Cc1ccc(S(=O)(=O)Nc2cc(C(C(=O)OC(C)C)C(=O)C(F)(F)F)c(O)c3ccccc23)c(C)c1 (stereo not drawn) | 56.2µM* | ? | -4.6% | -19.5% | -27.8%
CN1CCN(Cc2nc3cccc4c3c([n+]2[O-])-c2ccccc2-4)CC1 | . | . | -3.1%[13.5 µM] | . | .
Cc1cc(-c2ccccc2)nc(N/N=C/c2cccnc2)n1 | 14.0% | -6.9% | 21.4% | -0.3% | -9.8%
COC(=O)c1ccc(-c2nc3cc(Cl)c(N)cc3s2)cc1 | -3.1% | -9.7%[0.365 µM] | 10.3% | 0.1% | 5.01µM*
COc1ccccc1CCc1nnc(CCC(=O)NC(C)Cc2cccc(C)n2)o1 (stereo not drawn) | 20.3% | 6.4% | . | 23.8µM* | 6.7%
COc1ccc(-n2c(=O)c(-c3cn(C)c4ccccc34)nc3cncnc32)cc1 | 2.8% | -4.1% | ? | . | 28.0%
Cc1cc(C)c2c(SCc3ccc(Cl)cc3Cl)nc(N)nc2n1 | . | . | -0.6%[13.5 µM] | . | .
COc1ccc(NC(=O)C[C@H]2C(=O)N(Cc3ccccc3)C[C@@H]2C)cc1 | . | . | . | -2.8% | .
O=C(Nc1ccc(F)cc1)Nc1ccccc1C(=O)NCCN1CCNC1=O | 20.7% | 4.5% | -4.0% | 3.9% | -4.1%
O=C(CC1(O)C(=O)N(Cc2ccccc2)c2ccccc21)c1ccc2c(c1)OCO2 (stereo not drawn) | -1.4% | -0.1% | 7.08µM* | -5.5% | 4.6%
CC(C)/C(C=O)=C(/NC1CCCCC1)c1ccccc1 | . | . | . | -6.6% | .
Cc1ccc(F)cc1-c1cc2nc(NCCCN(C)C)n(C)c(=O)c2s1 | . | . | . | -5.4% | .
CNC(=S)N1N=C(c2ccc(C)cc2)CC1c1ccc(Cl)cc1 (stereo not drawn) | -27.1% | -1.7% | -1.8% | -1.4% | 12.6µM*
Cn1c2c(c(=O)c3ccccc31)C[C@@H](O)C(C)(C)O2 | 7.6% | -5.4% | -0.2% | . | 1.2%
COc1ccccc1NC(=O)NCCCCc1ccccc1 | 5.4% | 9.7% | . | -4.0% | -16.2%
Cc1[nH]n(-c2ccccc2)c(=O)c1C(c1ccccc1C(=O)O)c1c(C)[nH]n(-c2ccccc2)c1=O | -12.8% | -1.1% | -10.4% | -4.5% | 41.7%
CN1CCN(c2nc3c(c(=O)n(C)c(=O)n3C)n2C)CC1 | . | . | -7.0%[13.5 µM] | . | .
Nc1nonc1-n1nnc(C(=O)N/N=C/c2ccc(OCc3ccccc3)cc2)c1CNc1ccccc1 | 23.2% | ? | . | -9.7% | 11.2µM*
